USP8 block = inhibitors of human USP8 deubiquitinase | inhibition, % at 20 µM | Ubiquitin carboxyl-terminal hydrolase 8 (Homo sapiens), P40818 | 47,000 tested, 4.2% active | purified USP8, Ub-rhodamine cleavage fluorescence, 30 min | AID 1645853, 2021
USP10 inh = inhibitors of human USP10 deubiquitinase. Ubiquitin carboxyl-terminal hydrolase 10 (Homo sapiens), Q14694. purified USP10, Ub-rhodamine fluorescence, 60 min. inhibition, % at 20 µM. 47,000 tested, 1.1% active. AID 1645856, 2021
OTUD3 inh = inhibitors of human OTUD3 deubiquitinase; OTU domain-containing protein 3 (Homo sapiens), Q5T2D3; purified OTUD3, Ub-rhodamine fluorescence, 2 h; inhibition, % at 25 µM; 47,000 tested, 0.7% active; AID 1645858, 2021
USP7 inh = inhibitors of human USP7 deubiquitinase | 47,000 tested, 0.3% active | purified USP7, Ub-rhodamine cleavage fluorescence | Ubiquitin carboxyl-terminal hydrolase 7 (Homo sapiens), Q93009 | inhibition, % at 20 µM
UCHL1 inh = inhibitors of human UCHL1 deubiquitinase; purified UCHL1, Ub-rhodamine cleavage fluorescence; inhibition, % at 20 µM; 47,000 tested, 0.2% active; AID 1645859, 2021
* = called active by the depositor; x = no result shown. Rows were chosen to be rich in hits. Some 5% of all compounds tested hit in one or more screens of this group. No stated cut-off is given here; in the data, active means inhibition above about 30%; inactive means the rest.

SMILES	USP8 block	USP10 inh	OTUD3 inh	USP7 inh	UCHL1 inh
CC(C)(C)c1ccc(Cn2nnc3c(=O)[nH]c(C4CCN(S(=O)(=O)c5ccc(S(=O)(=O)NC6CCCC6)cc5)CC4)nc32)cc1	-176	29	7	0	-3
CC(C)Nc1nc2c(cc1C(=O)N(C)C)CCN(c1ncc(F)cn1)CC2	-96	0	-1	-20	0
O=C(/C=C/c1ccc(Br)cc1)Nc1cnc2ccccc2c1	49*	15	-3	10	3
CC(=O)NCCc1ccc(O)cc1	0	2	-3	1	-2
c1ccc(-c2cc3c(N4CCc5ccccc5C4)ncnc3s2)cc1	53*	15	23	18	4
O=C(CN1CCOCC1)Nc1ccc(NC(=O)c2ccc(Cl)cc2)cc1	-6	1	0	-4	69*
COc1ccc(Cl)cc1NC(=O)Cn1c(=O)n(CCC(=O)NC2CCCC2)c(=O)c2ccccc21	24	43*	6	-7	2
CCN(CC)S(=O)(=O)c1ccc(N2CCOCC2)c(NC(=O)COc2ccccc2)c1	-19	-4	0	1	3
CCCOc1ccc(C2CN3C(=O)N(c4ccccc4)C(=O)[C@]3(C)c3[nH]c4ccccc4c32)cc1OCC (stereo partly drawn)	20	7	0	10	7
Cc1ccccc1NC(=O)Cn1ccc2ccn(Cc3ccccc3)c2c1=O	49*	19	-17	8	-4
CC1(O)CC(=O)c2c(cc3cc(O)cc(O)c3c2O)C1 (stereo not drawn)	70*	79*	75*	94*	93*
COC(=O)C1(Cc2ccc(O)cc2)OC(=O)C(O)=C1c1ccc(O)cc1 (stereo not drawn)	-8	-10	78*	-54	37*
Cc1ccc(C(=O)Nc2cc3c4c(c2)C(C)C(=O)N4CCC3)cc1 (stereo not drawn)	-15	-6	-23	-7	-7
Cc1ccccc1CNC(=O)c1cc2occc2c(Nc2ccc(F)cc2)n1	55*	24	8	11	2
COc1ccc(CCNC(=O)c2c(N)n(-c3cccc(Cl)c3)c3nc4ccccc4nc23)cc1	62*	4	-29	-6	7
NC(=O)C[C@H](NC(=O)[C@@H]1CCCN1C(=O)[C@H](Cc1ccccc1)n1c(=O)[nH]c2ccccc2c1=O)C(=O)O	8	2	4	5	1
N#Cc1ccccc1NC(=O)c1ccc(Cl)c(S(=O)(=O)N2CCCCCC2)c1	1	9	16	6	6
O=C(/C=C/c1ccc(Br)cc1)N1CCc2ccccc2C1	28	3	2	6	0
COc1ccc(NC(=O)CN2CCC3(CC2)CN(C(C)=O)Cc2ccccc2O3)cc1	-46	-1	5	5	1
CCN(CC)S(=O)(=O)c1ccc2oc(N3CCOCC3)nc2c1	68*	1	3	0	-2
COc1ccc(CN2CCN(C(=O)CC3CCCC3)CC2)cn1	-13	5	1	3	8
O=c1ccc(-c2nc(C3CC3)no2)cn1Cc1cc(=O)n2ccccc2n1	-2	0	-5	-2	-2
O=C(CCC1CCCCC1)Nc1ccccc1C(=O)N1CCOCC1	80*	27	29	11	2
CCN(C=C1NC(=O)c2ccccc2N1)CC(=O)Nc1ccc(Cl)c(C(F)(F)F)c1	30*	-3	-6	-11	6
CCc1cc2c(NCc3ccccn3)nc(C)nc2s1	0	1	4	1	1
SMILES	USP8 block	USP10 inh	OTUD3 inh	USP7 inh	UCHL1 inh
COc1ccc(-c2nc(C)c(C(=O)NCCc3ccc(S(N)(=O)=O)cc3)s2)cc1	37*	30*	2	-1	-1
Cc1ccc2nc(N3CCc4ccccc4C3)c3nncn3c2c1	45*	-7	21	3	-2
COc1ccc(N2CCn3c(SCC(=O)Nc4cc(C)cc(C)c4)nnc32)cc1	50*	4	-3	5	-1
CN1[C@@H](CCC(=O)N2CCC(O)CC2)CNC(=O)[C@@H]2[C@H]1CCN2Cc1ccc(C(F)(F)F)cc1	32*	0	2	0	10
O=C(c1ccccc1)N1CCCCCC1C1CCN(Cc2nnnn2C2CC2)CC1 (stereo not drawn)	6	-4	0	1	2
COc1ccc(CNc2ncc(C(=O)N3CCN(c4ccc(F)cc4)CC3)c(C)n2)cc1	-12	-2	-12	-3	-3
CC(C)CC(=O)N[C@H]1C[C@H]2CN(Cc3ccccc3)c3ccccc3CN2C1	-30	-5	-95	-39	-8
COc1ccc(-c2nn(-c3ccccc3)c3[nH]c(=O)c(CNC4CCCC4)cc23)cc1	26	-8	-48	5	-9
CCOc1ccccc1NC(=O)N1CCCN(c2ncccc2C#N)CC1	4	-1	10	3	2
O=C(c1ccc2c(c1)ncn2-c1cccc(F)c1)N1CCOCC1	5	0	19	4	3
Cc1ccc(OCC(=O)Nc2ccc(NC(=O)c3cccc(Cl)c3)cc2)cc1C	-32	4	12	8	-2
CCOC(=O)c1cc2c(ccn2C)n1Cc1ccc(C#N)cc1	71*	-6	-29	-17	-6
CCc1cccc2c(C(=O)COc3ccc(C#N)cc3)c[nH]c12	82*	16	32*	3	4
CCOc1ccc(-n2c(=O)c3sccc3n(CC(=O)Nc3cccc(C)c3)c2=O)cc1	22	41*	2	5	0
COc1ccc(Nc2nnc(Cc3ccccc3)c(=O)[nH]2)cc1	25	11	0	8	1
Cc1cc(NC(=O)c2cccc(N3CCOCC3)n2)n(-c2ccc(Cl)cc2)n1	52*	8	8	8	1
O=C(CCc1nc(-c2cnccn2)no1)N1CCc2ccccc2C1	57*	4	-7	2	-1
Cc1cccc(O)c1-c1nc2c(-c3nc4c(C(=O)O)cccc4o3)cccc2o1	-12	2	33*	11	7
Cc1occc1-c1nnc(SCC(=O)N2CCN(c3ccc(F)cc3)CC2)o1	2	1	8	0	1
Cc1nnc(NC(=O)C2CCN(c3ccc(S(N)(=O)=O)cc3[N+](=O)[O-])CC2)o1	19	62*	67*	43*	36*
O=C(CCc1ccncc1)Nc1ccccc1CN1CCCCC1	-1	0	-12	0	-1
COc1ccccc1-c1noc(-c2nn(-c3ccc(C)cc3)ccc2=O)n1	-13	-1	-14	-32	1
O=S1(=O)CCN2C(c3ccc(NS(=O)(=O)c4ccc(Cl)cc4)cc3)=CSC2=N1	-6	4	2	-3	0
Cc1nn(-c2ccc(Cl)cc2)c2[nH]c(=O)c(CNCCc3ccccc3)cc12	78*	4	-9	0	0

Assay outcomes: PubChem BioAssay, Buhrlage Lab, Dana-Farber Cancer Institute and Novartis Institutes for BioMedical Research (Cambridge, Mass)
